# TDP1 cell CPT: qHTS for Inhibitors of human tyrosyl-DNA phosphodiesterase 1 (TDP1): qHTS in cells in presence of CPT. chicken DT40 Tdp1-/-;hTDP1 cells + 20 nM CPT, ATP luminescence, 48 h. Potency, µM (top dose mostly 46.2 µM), inactives show top-dose activity change, negative = growth inhibition, actives largely listed as inhibitors. actives 12% (n = 420,000); also: nearly all actives have a fitted effect of over 55% in size
#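 Chicken DT40 Tdp1-/- cells stably complemented with human TDP1 were seeded at 400 cells/well in medium containing 20 nM camptothecin, exposed to pin-transferred compounds, and grown at 37 °C for at least 48 hr. Viability was read as ATP luminescence.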
# KB-V1 cytotox: qHTS assay for MDR1-selective chemotherapeutics: Primary screen using the drug-selected MDR subline cells KB-V1; KB-V1 MDR cells viability, CellTiter-Glo, 72 h; Potency, µM (titrated, usually from 46.1 µM), usual class: cytotoxic; actives 3.4% (n = 400,000); AID 1347076, 2019; also: nearly all actives have a fitted effect of over 60% in size
#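 Luminescent ATP read-out (CellTiter-Glo, 10 min) measures survival of drug-selected KB-V1 MDR cells after 72 h, 37 degrees C compound exposure. Medium: phenol-red-free DMEM, 10% FBS. Values from fitted concentration-response curves.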
# HT1080 IDH1KD tx: qHTS for induction of synthetic lethality in tumor cells producing 2HG: qHTS for the HT-1080-IDH1KD cell line. HT-1080 IDH1 knockdown viability, ATP luminescence, 48 h. Potency, µM (series often up to 46.1 µM), without a hit: at the top dose activity, negative = toxicity, actives largely listed as cytotoxic. actives 2% (n = 360,000). AID 686971, 2013;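 also: 0% = DMSO wells and -100% = cell-free medium wells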
#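 After a 2 h attachment period, IDH1KD HT-1080 cells took pin-transferred compound for 48 h at 37 °C; ATP-based luminescence after 10 min room-temperature reagent incubation reported viability.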
# DT40 TDP1 no CPT: qHTS for Inhibitors of human tyrosyl-DNA phosphodiesterase 1 (TDP1): qHTS in cells in absence of CPT. DT40 Tdp1-/- hTDP1 cells, no CPT, ATP luminescence, 48 h. Potency, µM (doses to about 46.2 µM), without a hit: at the highest dose activity change, negative = growth inhibition, usual class: inhibitors. actives 15% (n = 420,000); also: nearly all actives have a fitted effect of over 55% in size
#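 DT40 Tdp1-/-;hTDP1 cells, no CPT (DMSO vehicle only), 400 cells/well; compounds pin-transferred; ≥48 hr, 37 °C; CellTiter-Glo 30 min RT dark, luminescence read.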
# HT1080-NT tox: qHTS for induction of synthetic lethality in tumor cells producing 2HG: qHTS for the HT-1080-NT fibrosarcoma cell line | Potency, µM (titrated, usually from 46.1 µM), without a hit: top-dose activity, negative = less viability, most hits filed as cytotoxic | actives 1.6% (n = 360,000) | HT-1080-NT fibrosarcoma viability, CellTiter-Glo ATP luminescence, 48 h;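 also: NT is the 2HG producing partner of a matched IDH1 knockdown line; 0% = DMSO-treated cells and -100% = media-only wells without cells; nearly all actives have a fitted effect of over 55% in size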
#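 Toxicity toward the 2HG-producing NT line was scored as %Activity, normalised to DMSO and no-cell wells, from CellTiter-Glo luminescence after 48 hours' treatment.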
# KB-3-1 tox: qHTS assay for MDR1-selective chemotherapeutics: Primary screen using the parental adenocarcinoma cell KB-3-1. KB-3-1 viability, CellTiter-Glo ATP luminescence, 72 h. Potency, µM (titrated, usually from 46.1 µM), most hits filed as cytotoxic. actives 1.4% (n = 400,000); also: nearly all actives have a fitted effect of over 60% in size
#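 Cells are dispensed, compounds pinned in, plates held at 37 °C for 72 h, then CellTiter-Glo is added and luminescence read after 10 minutes. Cell line: parental KB-3-1 in phenol-red-free DMEM, 10% FBS.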
# Numbers without * were called inactive; i = inactive; ? = inconclusive; . = not tested or not shown. Sampled rows, rich in hits. Any-hit rate of the full collection: about 19%. Calls follow the shape of the dose curve; as a rule, active = well fitted curve in the direction sought with a large enough effect; inconclusive = small, poorly fitted or top-dose-only effect, or another doubt; inactive = no such curve, though single readings can be large; an effect the other way counts as inactive or inconclusive. Unless noted, % is scaled to controls: 0 for no effect and ±100 for the full control effect; potency is read from the fitted curve at half-maximal effect.
SMILES,TDP1 cell CPT,KB-V1 cytotox,HT1080 IDH1KD tx,DT40 TDP1 no CPT,HT1080-NT tox,KB-3-1 tox
CCOCCOC(=O)c1ccc2c(c1)N(Cc1ccccc1C#N)C(=O)c1ccccc1S2(=O)=O,?,i,.,?,.,i
O=C(NNC(=O)c1ccccn1)c1cccc([N+](=O)[O-])c1,16.4µM*,i,-15.7%,16.4µM*,-0.5%,i
CC(C)OC(=O)c1cccc(C(=O)Nc2cccc(NC(=O)c3cccc(C(=O)OC(C)C)n3)n2)n1,?,?,16.1%,2.06µM*,11.5%,i
CCOc1cccc2cc(-c3nc4ccc(C(=O)O)cc4[nH]3)c(=O)oc12,4.9%,.,.,-23.3%,.,.
Cc1ccccc1NC(=O)c1cc(-c2ccco2)nc2ccccc12,-4.7%,i,-1.4%,?,-1.1%,?
C[C@H]1CN=C(Nc2ccccc2)N1CCC1CCCC1,?,i,-2.1%,23.1µM*,1.0%,i
CC(=O)Nc1cc2c(cc1[N+](=O)[O-])-c1ccccc1C2O (stereo not given),?,i,-6.4%,11.6µM*,0.5%,i
Cc1oc(C)c2c(=O)cc(-c3ccc4c(c3)OCO4)cc(OC(=O)c3cccc(Br)c3)c12,?,i,.,?,.,i
O=C(/C=C/c1ccc2c(c1)OCO2)Nc1nc(-c2ccccc2)cs1,?,?,?,?,-0.7%,7.31µM*
COC(=O)c1cc(OC)c(OC)cc1NCC(=O)Nc1ccc(OC)c(OC)c1,20.6µM*,?,0.0%,13µM*,1.3%,i
Cc1ccc2nc(N3CCN(C(=O)c4ccc(F)cc4)CC3)c(C#N)cc2c1,?,i,-1.1%,23.1µM*,-0.6%,i
COCc1ccc(CN2CCCC(C(=O)Nc3ccc(-c4cccc(OC)c4)cc3)C2)o1 (stereo not given),?,i,?,14.6µM*,?,i
CC(C)(C)C(=O)Nc1cccc(C(=O)c2cccc(NC(=O)C(C)(C)C)c2)c1,?,?,-4.0%,8.2µM*,-4.0%,i
CCOC(=O)C1=C(CSc2nccn2C)NC(=O)NC1c1cc(C)ccc1C (stereo not given),-8.0%,i,?,-13.2%,-1.0%,i
COc1ccc(CC(=O)NCC(c2ccc(N(C)C)cc2)N2CCOCC2)cc1OC (stereo not given),?,i,.,?,.,i
CN(CC(=O)NCC1CCCCC1)CC(=O)Nc1ccccc1Br,-20.4%,.,-12.6%,?,-1.6%,.
N/C(Cc1ccc([N+](=O)[O-])cc1)=N\OC(=O)c1ccc2ccccc2c1,9.2µM*,i,?,?,18.4µM*,i
COc1ccc(C(CCNCc2ccc(F)cc2)c2ccc(F)cc2)cc1 (stereo not given),?,?,23.1µM*,?,?,?
COc1ccccc1CN1CCC(n2nccc2NC(=O)CCCc2ccccc2)CC1,14.6µM*,i,-20.9%,?,-20.0%,i
N#C/C(=C\c1cccc([N+](=O)[O-])c1)c1ccccn1,-24.4%,i,-23.1%,14.6µM*,-5.8%,i

# Assay outcomes: PubChem, National Center for Advancing Translational Sciences (NCATS)
